From PubChem BioAssay (NCI)
Compounds without any hit were thinned out: in the full panel of roughly 79,000, 15% have a hit. Active and inactive are the calls of the source. Cut-off read from the data, not from the text of the source: active = growth inhibition above about 70%; inactive = the rest.

Key:
[1] = NCI Yeast Anticancer Drug Screen. Data for the rad52 strain (AID 147);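 note: 0% = growth of vehicle-treated control cultures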; settings: S. cerevisiae rad52 mutant growth inhibition, stronger effect = higher value
How it was run: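 Vehicle-treated cultures served as the reference for growth inhibition of compound-exposed yeast bearing a DNA repair mutation.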

[2] = NCI Yeast Anticancer Drug Screen. Data for the wt1 strain (AID 149);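 note: 0% = growth of vehicle-treated wt1 cultures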; settings: S. cerevisiae wt1 strain (SPY 50644) growth inhibition, stronger effect = higher value
How it was run: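 wt1 yeast, compound-treated; % growth inhibition vs vehicle control.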

[3] = NCI Yeast Anticancer Drug Screen. Data for the rad50EPP+ strain (AID 151);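 note: 0% = growth of vehicle-treated control cultures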; settings: S. cerevisiae rad50 mutant strain, stronger effect = higher value
How it was run: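 In this screen, rad50EPP+ yeast were exposed to compounds. Growth inhibition was scored against vehicle-treated controls.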

[4] = NCI Yeast Anticancer Drug Screen. Data for the rad50 strain (AID 155);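 note: 0% = growth of vehicle-only cultures of the same strain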; settings: S. cerevisiae rad50 strain growth inhibition, stronger effect = higher value
How it was run: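 Genetically altered yeast (DNA repair pathway); compound treatment; growth inhibition vs vehicle ctrl.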

[5] = NCI Yeast Anticancer Drug Screen. Data for the mec2-1 strain (AID 157); settings: S. cerevisiae mec2-1 strain, stronger effect = higher value
How it was run: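 Vehicle-treated cultures served as reference for growth inhibition of compound-exposed mec2-1 yeast.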

[6] = NCI Yeast Anticancer Drug Screen. Data for the rad14 strain (AID 159);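 note: 0% = growth of vehicle-treated control cultures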; settings: S. cerevisiae rad14 strain growth inhibition, stronger effect = higher value
How it was run: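 Test compounds were applied to a repair-deficient yeast strain. Its growth was then compared with that of cultures given vehicle alone, and inhibition was expressed relative to those controls.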

[7] = NCI Yeast Anticancer Drug Screen. Data for the sgs1 mgt1 strain (AID 161);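 note: 0% = growth of cultures given vehicle only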; settings: S. cerevisiae sgs1 mgt1 strain, stronger effect = higher value
How it was run: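 Read-out: growth inhibition vs vehicle controls. Cells: mutant yeast strain deficient in DNA damage repair.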

[8] = NCI Yeast Anticancer Drug Screen. Data for the CLN2oe strain (AID 163);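 note: 0% = growth of vehicle-only control cultures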; settings: S. cerevisiae CLN2oe strain, stronger effect = higher value
How it was run: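 Inhibition relative to vehicle-treated yeast is reported. Cells: strain with genetic alteration in cell-cycle control, grown with compound.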

[9] = NCI Yeast Anticancer Drug Screen. Data for the cln2 rad14 strain (AID 165);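 note: 0% = growth equal to vehicle treated cultures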; settings: S. cerevisiae cln2 rad14 strain, stronger effect = higher value
How it was run: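 Each compound was tested on cln2 rad14 yeast. Inhibition of growth was calculated against vehicle-exposed controls.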

[10] = NCI Yeast Anticancer Drug Screen. Data for the bub3 strain (AID 167); settings: S. cerevisiae bub3 mutant strain, stronger effect = higher value
How it was run: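 Yeast carrying a defined mutation is treated with each compound, and growth is compared with that of vehicle-exposed cells to give inhibition.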

[11] = NCI Yeast Anticancer Drug Screen. Data for the wt2 strain (AID 169);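 note: 0% = growth of vehicle-treated yeast cultures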; settings: S. cerevisiae wt2 strain growth inhibition, stronger effect = higher value
How it was run: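 Inhibition of yeast growth was determined after compound treatment, normalised to controls receiving only vehicle.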

[12] = NCI Yeast Anticancer Drug Screen. Data for the mlh1 strain (AID 171);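 note: 0% = growth of vehicle-treated control cultures of the same strain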; settings: S. cerevisiae mlh1 strain growth inhibition, stronger effect = higher value
How it was run: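 Vehicle-normalised growth inhibition of a repair- or checkpoint-altered yeast strain following compound treatment.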

[13] = NCI Yeast Anticancer Drug Screen. Data for the sgs1 strain (AID 173);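 note: 0% = growth of vehicle-only control cultures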; settings: S. cerevisiae sgs1 mutant, stronger effect = higher value
How it was run: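 Screen format: yeast with repair or checkpoint alterations, compound exposure, growth read relative to vehicle.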

[14] = NCI Yeast Anticancer Drug Screen. Data for the mlh1 rad18 strain (AID 175); settings: S. cerevisiae mlh1 rad18 strain growth inhibition, stronger effect = higher value
How it was run: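 Vehicle-treated cultures served as the reference for growth inhibition in a yeast strain carrying DNA damage repair alterations exposed to each compound.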

[15] = NCI Yeast Anticancer Drug Screen. Data for the rad18 strain (AID 177); settings: S. cerevisiae rad18 mutant growth inhibition, stronger effect = higher value
How it was run: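 Test articles were incubated with altered yeast defective in DNA damage repair. Results are given as inhibition of growth versus vehicle.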

[16] = at 5.0 µM (retest, dose inferred, filed as 0.5)
[17] = at 50.0 µM (retest, dose inferred, filed as 5.0)

Measured: growth inhibition

COc1ccc(N=Nc2ccc3oc(=O)c(C(=O)Nc4ccccc4)cc3c2)cc1
inactive: [1]; at 1.2 µM -19% | [1]; at 3.7 µM -2% | [2]; at 1.2 µM -4% | [2]; at 3.7 µM 2% | [2]; at 11.0 µM 67% | [3]; at 1.2 µM 6% | [3]; at 3.7 µM 45% | [4]; at 1.2 µM -2% | [4]; at 3.7 µM 7% | [4]; [16] 0% | [5]; at 1.2 µM -18% | [5]; at 3.7 µM 12% | [5]; [16] -12% | [6]; at 1.2 µM 4% | [6]; at 3.7 µM 25% | [7]; [16] 12% | [7]; [17] 48% | [8]; at 1.2 µM -12% | [8]; at 3.7 µM -10% | [8]; at 11.0 µM 48% | [9]; [16] -19% | [10]; at 1.2 µM -11% | [10]; at 3.7 µM 3% | [10]; [16] 29% | [11]; at 1.2 µM 1% | [11]; at 3.7 µM 14% | [12]; at 1.2 µM 25% | [12]; at 3.7 µM 31% | [13]; at 1.2 µM -9% | [13]; at 3.7 µM 18% | [14]; [16] 39% | [15]; at 1.2 µM -7% | [15]; at 3.7 µM 5%
active: [1]; at 11.0 µM 85% | [1]; at 33.0 µM 96% | [1]; at 100.0 µM 95% | [2]; at 33.0 µM 96% | [2]; at 100.0 µM 94% | [3]; at 11.0 µM 83% | [3]; at 33.0 µM 94% | [3]; at 100.0 µM 95% | [4]; at 11.0 µM 89% | [4]; at 33.0 µM 96% | [4]; [17] 95% | [4]; at 50.0 µM 87.7% | [4]; at 100.0 µM 96% | [5]; at 11.0 µM 82% | [5]; at 33.0 µM 97% | [5]; [17] 97% | [5]; at 50.0 µM 91.3% | [5]; at 100.0 µM 95% | [6]; at 11.0 µM 96% | [6]; at 33.0 µM 97% | [6]; at 100.0 µM 97% | [7]; at 50.0 µM 87.2% | [8]; at 33.0 µM 95% | [8]; at 100.0 µM 92% | [9]; [17] 95% | [9]; at 50.0 µM 85.3% | [10]; at 11.0 µM 71% | [10]; at 33.0 µM 96% | [10]; [17] 96% | [10]; at 50.0 µM 90.5% | [10]; at 100.0 µM 95% | [11]; at 11.0 µM 81% | [11]; at 33.0 µM 96% | [11]; at 100.0 µM 96% | [12]; at 11.0 µM 92% | [12]; at 33.0 µM 96% | [12]; at 100.0 µM 91% | [13]; at 11.0 µM 93% | [13]; at 33.0 µM 97% | [13]; at 100.0 µM 96% | [14]; [17] 95% | [14]; at 50.0 µM 85.7% | [15]; at 11.0 µM 84% | [15]; at 33.0 µM 95% | [15]; at 100.0 µM 96%

S=c1nc(Cl)cc2[nH]c(Cl)cn12
inactive: [1]; at 1.2 µM 2% | [1]; at 3.7 µM 6% | [1]; at 11.0 µM 14% | [1]; at 33.0 µM 43% | [2]; at 1.2 µM -3% | [2]; at 3.7 µM -3% | [2]; at 11.0 µM -2% | [2]; at 33.0 µM 13% | [2]; at 100.0 µM 42% | [3]; at 1.2 µM 4% | [3]; at 3.7 µM 18% | [3]; at 11.0 µM 44% | [4]; at 1.2 µM 7% | [4]; at 3.7 µM 9% | [4]; [16] -132% | [4]; at 11.0 µM 27% | [5]; at 1.2 µM 3% | [5]; at 3.7 µM 4% | [5]; [16] -46% | [5]; at 11.0 µM 13% | [5]; at 33.0 µM 24% | [5]; [17] -8% | [6]; at 1.2 µM 1% | [6]; at 3.7 µM -1% | [6]; at 11.0 µM 10% | [6]; at 33.0 µM 20% | [6]; at 100.0 µM 59% | [7]; [16] -61% | [7]; [17] 3% | [7]; at 50.0 µM 47.4% | [8]; at 1.2 µM 1% | [8]; at 3.7 µM -1% | [8]; at 11.0 µM 3% | [8]; at 33.0 µM 3% | [8]; at 100.0 µM 60% | [9]; [16] -57% | [9]; [17] -39% | [10]; at 1.2 µM -4% | [10]; at 3.7 µM -3% | [10]; [16] -30% | [10]; at 11.0 µM 9% | [10]; at 33.0 µM 30% | [10]; [17] 44% | [11]; at 1.2 µM 2% | [11]; at 3.7 µM 3% | [11]; at 11.0 µM 5% | [11]; at 33.0 µM 11% | [12]; at 1.2 µM 8% | [12]; at 3.7 µM 1% | [12]; at 11.0 µM 5% | [12]; at 33.0 µM 19% | [13]; at 1.2 µM 3% | [13]; at 3.7 µM 3% | [13]; at 11.0 µM 15% | [13]; at 33.0 µM 42% | [14]; [16] -117% | [14]; [17] 10%
active: [1]; at 100.0 µM 93% | [3]; at 33.0 µM 89% | [3]; at 100.0 µM 98% | [4]; at 33.0 µM 73% | [4]; [17] 75% | [4]; at 50.0 µM 78.8% | [4]; at 100.0 µM 98% | [5]; at 50.0 µM 82.5% | [5]; at 100.0 µM 80% | [9]; at 50.0 µM 76.6% | [10]; at 50.0 µM 78.5% | [10]; at 100.0 µM 94% | [11]; at 100.0 µM 83% | [12]; at 100.0 µM 90% | [13]; at 100.0 µM 99% | [14]; at 50.0 µM 96.5%

Cc1cc(OCc2ccccc2)ccc1[N+](=O)[O-]
inactive: [1]; at 1.2 µM 20% | [1]; at 3.7 µM 22% | [1]; at 11.0 µM 21% | [1]; at 33.0 µM 44% | [1]; at 100.0 µM 69% | [2]; at 1.2 µM 23% | [2]; at 3.7 µM -10% | [2]; at 11.0 µM 21% | [2]; at 33.0 µM 32% | [2]; at 100.0 µM 60% | [3]; at 1.2 µM -2% | [3]; at 3.7 µM -2% | [3]; at 11.0 µM 5% | [3]; at 33.0 µM 57% | [4]; at 1.2 µM 11% | [4]; at 3.7 µM 34% | [4]; [16] 50% | [4]; at 11.0 µM 29% | [4]; at 33.0 µM 31% | [4]; at 50.0 µM 37.2% | [4]; at 100.0 µM 50% | [5]; at 1.2 µM 2% | [5]; at 3.7 µM 15% | [5]; [16] 51% | [5]; at 11.0 µM 10% | [5]; at 33.0 µM 22% | [5]; at 50.0 µM 26.9% | [6]; at 1.2 µM -15% | [6]; at 3.7 µM 1% | [6]; at 11.0 µM 11% | [6]; at 33.0 µM 39% | [6]; at 100.0 µM 63% | [7]; [16] -5% | [8]; at 1.2 µM 9% | [8]; at 3.7 µM 23% | [8]; at 11.0 µM 11% | [8]; at 33.0 µM 32% | [9]; [16] 40% | [9]; at 50.0 µM 44.1% | [10]; at 1.2 µM -16% | [10]; at 3.7 µM -11% | [10]; [16] 33% | [10]; at 11.0 µM -5% | [10]; at 33.0 µM 12% | [10]; at 50.0 µM 55.6% | [10]; at 100.0 µM 51% | [11]; at 1.2 µM -11% | [11]; at 3.7 µM -11% | [11]; at 11.0 µM -7% | [11]; at 33.0 µM 9% | [11]; at 100.0 µM 47% | [12]; at 1.2 µM 21% | [12]; at 3.7 µM 15% | [12]; at 11.0 µM 3% | [12]; at 33.0 µM 16% | [13]; at 1.2 µM 11% | [13]; at 3.7 µM 16% | [13]; at 11.0 µM 6% | [13]; at 33.0 µM 38% | [14]; [16] 42% | [14]; at 50.0 µM 18.1% | [15]; at 1.2 µM -15% | [15]; at 3.7 µM -14% | [15]; at 11.0 µM -14% | [15]; at 33.0 µM 22% | [15]; at 100.0 µM 66%
active: [3]; at 100.0 µM 75% | [4]; [17] 85% | [5]; [17] 85% | [5]; at 100.0 µM 78% | [7]; [17] 88% | [7]; at 50.0 µM 74.6% | [8]; at 100.0 µM 71% | [9]; [17] 93% | [10]; [17] 95% | [12]; at 100.0 µM 82% | [13]; at 100.0 µM 88% | [14]; [17] 84%
